In the library only some 28% were active in any assay of this set; here they are far more common.
Mac1 fbg inh: inhibitors of CD11b/CD18 adhesion to fibrinogen, primary screen, K562 cells, luminescence | 0.54% of 93,000 active | AID 1497, 2009 | ATPlite luminescence; Mn2+ added to activate the integrin | inhibition, % at 10 µM | Integrin beta-2 (Homo sapiens) + Integrin alpha-M (Homo sapiens), P05107+P11215;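 active = primary inhibition of 50% or more at 10 µM, then 40% or more on retest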
CYP2C19 act: human CYP2C19 activators, primary screen, biochemical, luminescence; Cytochrome P450 2C19 (Homo sapiens), P33261; recombinant CYP2C19, luciferin-H EGE luminescence; active compounds read high; 0 = fully inhibited enzyme, 1 = untreated enzyme; 96,000 tested, under 10 active; activation factor at 5 µM; AID 1025, 2008;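 active = activation factor of at least 2 at 5 µM in the primary screen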;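 also: 0 = wells with 2.5 mM tranylcypromine and 1 = vehicle-only wells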
CYP2C9 act: human CYP2C9 activators, primary screen, biochemical, luminescence. Cytochrome P450 2C9 (Homo sapiens), P11712. recombinant CYP2C9, luciferin-H conversion; active compounds read high; factor 1 = untreated enzyme, 0 = blocked. activation factor at 5 µM. 1.4% of 96,000 active;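 active = activation factor of 2 or more for CYP2C9 at a 5 µM dose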;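 also: 0 = sulfaphenazole-blocked wells and 1 = vehicle-only wells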
Target sequence (P11712 whole entry, looked up): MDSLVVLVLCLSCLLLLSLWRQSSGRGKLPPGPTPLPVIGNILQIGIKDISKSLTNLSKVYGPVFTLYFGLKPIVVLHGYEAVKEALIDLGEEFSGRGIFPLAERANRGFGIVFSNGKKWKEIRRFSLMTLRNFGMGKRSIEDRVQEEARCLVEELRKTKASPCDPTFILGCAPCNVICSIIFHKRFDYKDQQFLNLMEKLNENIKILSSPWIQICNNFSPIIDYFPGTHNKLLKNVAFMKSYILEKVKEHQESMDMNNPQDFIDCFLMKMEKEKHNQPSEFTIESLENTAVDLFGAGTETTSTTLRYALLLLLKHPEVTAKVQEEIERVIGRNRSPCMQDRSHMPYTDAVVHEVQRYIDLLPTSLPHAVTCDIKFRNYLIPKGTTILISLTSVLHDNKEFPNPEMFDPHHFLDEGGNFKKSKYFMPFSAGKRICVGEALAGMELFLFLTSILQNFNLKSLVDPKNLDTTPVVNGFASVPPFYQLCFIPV
CYP2C9 inh: blockers of cytochrome P450 2C9 activity – biochemical, luminescence, ADME assay, primary screen; CYP2C9 Supersomes, luciferin-H conversion; inhibition, % at 5 µM; 20% of 96,000 active;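 active = blocking of liver enzyme CYP2C9 beyond about 50% at 5 µM, limit read from the data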
Mac1 fbg enh: enhancers of CD11b/CD18 adhesion to fibrinogen, primary screen, K562 cells, luminescence. ATPlite luminescence. activation, % at 10 µM. 0.07% of 93,000 active. AID 1499, 2009;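 active = 10 µM primary screen giving 50% or more activity, confirmed by 40% or more on retest at that dose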
CYP2C19 inh: blockers of cytochrome P450 2C19 activity – biochemical, luminescence, ADME assay, primary screen; P33261; inhibition, % at 5 µM; CYP2C19 Supersomes, luciferin-H EGE luminescence, 30 min; 21% of 96,000 active;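 active = CYP2C19 inhibition above a set limit at 5 µM in the primary screen, cut at about 50% in these data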;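 also: plate controls were negative control wells for no effect and 2.5 mM tranylcypromine positive control for full effect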
Numbers without * were called inactive; . = no result shown.

SMILES | Mac1 fbg inh | CYP2C19 act | CYP2C9 act | CYP2C9 inh | Mac1 fbg enh | CYP2C19 inh
c1cnc2c(OCc3nc4ccccc4[nH]3)cccc2c1 | 11 | 0.1 | 0.9 | 12 | 3 | 95*
CCOC(=O)C1=C(C)NC(=O)NC1c1ccc(Br)s1 (centres undefined) | -7 | 0.2 | 0.6 | 37 | -2 | 78*
Cc1ccc(C(=O)CC2(O)C(=O)N(Cc3ccccc3Cl)c3ccccc32)o1 (centres undefined) | 25 | 0.4 | 1.4 | -44 | 0 | 55*
C/C(=N/NC(=O)c1cccs1)c1ccc(NC(=O)COc2ccc(Cl)cc2)cc1 | -2 | 1.1 | 1 | -2 | -2 | -7
CCn1c(/N=C/c2ccccc2NS(=O)(=O)c2ccc(C)cc2)nc2ccccc21 | 17 | . | . | . | -1 | .
O=C(CSc1nnc(-c2ccccc2)c(-c2ccccc2)n1)N1CCOCC1 | -3 | 0.8 | 0.7 | 25 | -3 | 19
COc1ccc(-n2c(C)c(C(C)=O)c3cc(O)ccc32)cc1 | -44 | 0.1 | 0.4 | 61* | 0 | 90*
Cc1oc(-c2ccccc2Cl)nc1Cn1cccc1C1=NC(c2ccccc2)CO1 (centres undefined) | 14 | 0.6 | 0.3 | 75* | 1 | 43
Cc1ccc(C)c(-c2cc(C(=O)Nc3nccs3)c3ccccc3n2)c1 | 4 | 0.9 | 0.5 | 49 | 11 | 12
CSc1nc(C)cc(C)c1C#N | . | 0.9 | 1 | 1 | . | 6
COc1ccc(NC(=O)N2CCCC(c3nc(-c4ccc(C(C)C)cc4)no3)C2)cc1 (centres undefined) | 87 | 0.6 | 0.3 | 67* | -8 | 36
O=C(NCC1CCCO1)c1csc2c1CCCC2 (centres undefined) | 4 | 1 | 1.5 | -47 | -2 | 0
CCOc1ccc(C(=O)NCC(=O)OCc2ccc(F)cc2Cl)cc1 | 10 | . | . | . | -1 | .
N#C/C(=C\c1cn(-c2ccccc2)nc1-c1cccnc1)c1nnc2n1CCCCC2 | -42 | 0.4 | 0.1 | 93* | 2 | 59*
C/C(=N\NC(=O)c1ccccc1)c1ccc(N2CCOCC2)cc1 | -4 | 0.7 | 0.7 | 26 | -4 | 27
COc1ccc(-c2cc(C3CCN(c4ccc(C(C)=O)cc4[N+](=O)[O-])CC3)[nH]n2)cc1 | . | 0.2 | 0.3 | 65* | . | 84*
Cc1cccc(C)c1OCCCCc1c(C)n[nH]c1C | 22 | 0.4 | 0.3 | 70* | -7 | 60*
O=C(O)CC/C(=N\Nc1ccc(S(=O)(=O)N2CCCC2)cc1[N+](=O)[O-])c1cccs1 | -2 | 0.9 | 0 | 99* | -3 | 5
N=c1c2c(-c3ccccc3)c(-c3ccccc3)n(Cc3ccccc3)c2ncn1CCCn1ccnc1 | . | 0.2 | 0.4 | 58* | . | 82*
O=C(Nc1c(F)cc(F)cc1Br)c1cc2nc(C(F)F)cc(C(F)F)n2n1 | -6 | 1.1 | 1.4 | -36 | -3 | -5
O=C(COC(=O)c1cccs1)NCc1ccco1 | -8 | 0.3 | 0.8 | 20 | -1 | 70*
CCCCOC(=O)C1=C(C)Nc2ncnn2C1c1cc(OC)ccc1OC (centres undefined) | -8 | 0.8 | 0.4 | 58* | -1 | 24
O=C(c1ccccc1)c1cc([N+](=O)[O-])ccc1N1CCOCC1 | 7 | . | . | . | -7 | .
COc1ccc(S(=O)(=O)Cc2ccc(C(=O)N3CCc4ccccc4C3)o2)cc1 | 8 | 0.1 | 0.5 | 53* | 2 | 89*
CCn1c(=O)c(C(=O)NCc2cccnc2)c(O)c2ccccc21 | -10 | 0.7 | 0.3 | 72* | -2 | 28
SMILES | Mac1 fbg inh | CYP2C19 act | CYP2C9 act | CYP2C9 inh | Mac1 fbg enh | CYP2C19 inh
CC(C)c1ccc(NC(=O)COC(=O)CSc2nnc(N)s2)cc1 | 11 | . | . | . | 4 | .
Cc1cc(=O)oc(C)c1C(=O)N[C@@H]1CCCCNC1=O | -22 | 1.1 | 1.1 | -10 | 0 | -12
O=C(CNC1=NCCC1)c1ccc(Cl)cc1 | 14 | . | . | . | -4 | .
O=C(NCCSCc1ccco1)Nc1cccc(Cl)c1 | . | 0.4 | 0.7 | 33 | . | 64*
COc1cc(CN/C(C)=C(\C#N)C(N)=O)cc(OC)c1OC | -37 | 0.3 | 0.5 | 51* | 5 | 67*
O=C(Nc1nc(=S)ss1)c1c(F)cccc1F | . | 1 | 0.2 | 80* | . | -2
O=c1oc(-c2cccs2)nc2sc3c(c12)CCC3 | 17 | 0.7 | 0.8 | 20 | -2 | 34
O=C(CN1CCC(O)(c2ccc3c(c2)OCO3)CC1)OC1CCCCC1 | -10 | 0.5 | 0.6 | 36 | 1 | 54*
CC(=O)c1ccc(NC(=O)Nc2ccccc2)cc1 | 3 | 0.5 | 0.4 | 63* | 1 | 50*
COC(=O)C1=C(C)N=C2SC(C#N)=C(N)N2C1c1cc(OC)c(OC)c(OC)c1 (centres undefined) | -11 | 0.1 | 0.1 | 93* | -6 | 87*
CCOC(=O)c1ccc(NC(=S)NC2CC(C)(C)NC(C)(C)C2)cc1 | . | 0.6 | 1.1 | -14 | . | 37
COc1ccc(S(=O)(=O)N(C)C2CCN(C)CC2)cc1 | 12 | 0.8 | 1 | 0 | -3 | 20
COc1ccc(C(C(=O)NC2CCCC2)N(C(=O)c2ccco2)c2ccc3c(c2)OCO3)cc1OC (centres undefined) | 17 | 1 | 0.9 | 5 | -6 | -2
O=C(Cn1[nH]c(=O)c2ccccc2c1=O)OCC(=O)N1CCCc2ccccc21 | -10 | 0.5 | 0.6 | 43 | -4 | 51*
CCc1ccc(OCC(=O)NC(NC(=S)Nc2ccccc2C)C(Cl)(Cl)Cl)cc1 (centres undefined) | 6 | . | . | . | -1 | .
CC(C)Sc1nc(C(F)(F)F)cc(=O)n1-c1ccccc1 | . | 0.8 | 1.1 | -5 | . | 18
Cc1ccc(CNC(=O)C2(C)Oc3ccccc3NC2=O)cc1 (centres undefined) | 3 | 0.2 | 0.1 | 90* | -3 | 79*
O=C(CN1CCN(c2ccccc2F)CC1)c1ccc2cc[nH]c2c1 | -8 | 0.8 | 0.7 | 31 | 0 | 24
COc1ccccc1N1C(=O)CCC1(C#N)c1ccccc1 (centres undefined) | -2 | 1 | 1 | 4 | 0 | 3
CN1CCN(C(=O)C2CCN(S(=O)(=O)c3cnc[nH]3)CC2)CC1 | 2 | 1.1 | 1.2 | -20 | 0 | -12

Screening results: PubChem, Sanford-Burnham Center for Chemical Genomics
